Source: PubChem BioAssay (National Center for Advancing Translational Sciences (NCATS))
DT40 TDP1 CPT – qHTS for Inhibitors of human tyrosyl-DNA phosphodiesterase 1 (TDP1): qHTS in cells in presence of CPT; chicken DT40 Tdp1-/-;hTDP1 cells + 20 nM CPT, ATP luminescence, 48 h; Potency, µM (highest dose often 46.2 µM), for inactives: at the top dose activity change, negative = growth inhibition, usual class: inhibitors; actives 12% (n = 420,000); further: nearly all actives have a fitted effect of over 55% in size
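Cell growth measured by CellTiter-Glo luminescence after a minimum 48 h, 37 C compound exposure with 20 nM CPT in Tdp1-knockout DT40 cells stably expressing hTDP1, seeded 400/well; qHTS titration format.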
TDP1 cell noCPT – qHTS for Inhibitors of human tyrosyl-DNA phosphodiesterase 1 (TDP1): qHTS in cells in absence of CPT; DT40 Tdp1-/- hTDP1 cells, no CPT, ATP luminescence, 48 h; Potency, µM (doses to about 46.2 µM), without a hit: top-dose activity change, negative = growth inhibition, most hits filed as inhibitors; actives 15% (n = 420,000); AID 686978, 2013; further: nearly all actives have a fitted effect of over 55% in size
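Chicken DT40 Tdp1-/- cells complemented with human TDP1, screened without camptothecin (DMSO vehicle only), 400 cells/well. Compounds pin-transferred, cells incubated at 37 °C for at least 48 hr. Growth read as ATP-dependent luminescence (CellTiter-Glo, 30 min at RT).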
Gal4-VP16 FLuc – VP16 counterscreen qHTS for inhibitors of ROR gamma transcriptional activity; Potency, µM (series often up to 53.6 µM), without a hit: at the highest dose activity, negative = inhibition, most hits filed as inhibitors; Drosophila S2 Gal4-VP16 UAS-luciferase, luminescence, 20 h; actives 3.5% (n = 310,000);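 further: Gal4-VP16 expression switched on by copper sulfate through the metallothionein promoter; nearly all actives have a fitted effect of over 50% in size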
TDP1 inh – qHTS Assay for Inhibitors of Tyrosyl-DNA Phosphodiesterase (TDP1); recombinant TDP1, AlphaScreen DNA substrate cleavage; Potency, µM (highest dose often 130 µM), for inactives: at the top dose activity change, negative = inhibition, usual class: inhibitors; actives 0.28% (n = 350,000); AID 485290, 2010; further: nearly all actives have a fitted effect of over 40% in size
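Signal: AlphaScreen proximity between streptavidin donor and anti-FITC acceptor beads on intact substrate. Reaction: Tdp1 1 nM, substrate 15 nM final, 5 min RT after 15 min compound preincubation.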
RORgamma inh – qHTS for inhibitors of ROR gamma transcriptional activity; actives 5.4% (n = 310,000); AID 2551, 2010; Nuclear receptor ROR-gamma (Mus musculus), P51450; Potency, µM (doses to about 53.6 µM), without a hit: top-dose activity change, negative = inhibition, most hits filed as inhibitors; Drosophila S2 Gal4-RORgamma UAS-luciferase reporter, 20 h; further: nearly all actives have a fitted effect of over 60% in size
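Schneider cells (Drosophila), stable Gal4 DBD–ROR gamma + UAS-luc; 1 hr cmpd preincubation; Cu2+ induction 700 uM final; 20 hr ambient; luminescence.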
Starred values were filed as active, the others as inactive; ? = inconclusive; / = not tested or not shown; [ ] = dose if it differs, or a comment. Compounds with a hit are over-represented: about 19% of the library has one in this group of screens. The call rests on the fitted dose curve; in most records, active means well fitted curve in the direction sought with a large enough effect; inconclusive means small, poorly fitted or top-dose-only effect, or another doubt; inactive means no such curve, though single readings can be large; an effect the other way counts as inactive or inconclusive. On the % scale 0 is the no-effect control and ±100 the full control effect; potency means the concentration at half of the fitted maximal effect.

SMILES	DT40 TDP1 CPT	TDP1 cell noCPT	Gal4-VP16 FLuc	TDP1 inh	RORgamma inh
Cc1ccc(Cc2c(-c3ccc(Cl)cc3)nc3cc(C)c(Br)c(C)n23)cc1	?	-14%	/	/	/
Cc1[nH]n(-c2ccccc2)c(=O)c1/C=N/N(C)c1ccccc1	?	?	?	10%	7.9µM*
O=C(Nc1ccc(Nc2ccccc2)cc1)C(Cl)Cl	1.2µM*	1.8µM*	-3%	8%	-27%
CCN(CC)S(=O)(=O)c1cccc(-c2nnc(SCCOc3ccc(Cl)cc3)o2)c1	23µM*	?	-1%	-3%	-14%
FC(F)(F)c1ccc(Oc2ccccc2Cl)nc1	-23%	10%	8%[10 µM]	5%	-3%
COC(=O)c1c(N2C(=O)CCC2=O)sc2c1CCCC2	-1%	-11%	1%	4%	-14%
COc1cccc(-c2c(-c3cc(OC)cc(OC)c3)n(C)c3ccc(-c4cnc(OC)nc4)cc23)c1	?	15µM*	/	2%	/
CC(C)N(C(=S)NC1CCCCC1)c1ccccc1	/	/	?	-5%	11µM*
Fc1ccc(/C=N/n2c(-c3cccs3)n[nH]c2=S)cc1	-20%	-7%	4µM*	-8%	2µM*
Cc1ccccc1-c1cccc([C@@H]2C[C@H]3CN(Cc4cccnc4)C(=O)[C@]34CCCN24)c1	23µM*	18µM*	-3%	/	41%
CCOc1ccc(NC(=S)N2CCN(CCN3C(=O)c4cccc5cccc(c45)C3=O)CC2)cc1	?	26µM*	-4%	8%	-32%
COc1ccc(NC(=S)N2CCN(C/C=C/c3ccccc3)CC2)c(OC)c1	?	?	-9%	-5%	-33%
Cc1ccc(NC(=O)CSc2nc(-c3ccc(C(C)(C)C)cc3)nc3cc(=O)[nH]n23)cc1C	?	?	/	3%	/
CCC(CC)CN1CCC(CN2C(=O)C(=O)NC[C@@H]2CC(C)C)CC1	7%	24%	/	/	/
CC(=O)NC(CCS(C)(=O)=O)C(=O)Nc1ccc2c(c1)OCO2 (configuration not stated)	-23%	-4%	7%	-6%	-6%
[O-][n+]1onc2c1CCC(=N/O)/C2=N\Nc1ccccc1	/	/	-27%	6%	?
Cc1ccc(S(=O)(=O)c2nc(-c3ccccc3Cl)oc2N2CCN(C)CC2)cc1	?	23µM*	/	7%	/
COc1ccc(-c2ccc(C3C4C=CCC(C)C4C(=O)N3Cc3ccccc3)c(F)c2)cc1C (configuration not stated)	/	/	-3%	3%	17%
COc1ccc(S(=O)(=O)N2c3cc(C)ccc3OCC2C(C)(C)C)cc1 (configuration not stated)	16µM*	?	-6%	-3%	2%
COCCNCc1ccccc1	?	?	7%	-2%	2%
CCc1[nH]nc2c1C(C1C=CCCC1)C(C#N)=C(N)O2 (configuration not stated)	23µM*	21µM*	11%	7%	10%
Cc1ccc(-c2nc(C3CCCN(S(=O)(=O)c4ccc(C(F)(F)F)cc4)C3)no2)cc1 (configuration not stated)	?	-25%	0%	5%	18%
O=C(Nc1ccc(-c2nc3ccccc3o2)cc1)c1ccc(N2C(=O)C3C4C=CC(C4)C3C2=O)cc1 (configuration not stated)	?	?	2%	7%	36%
COc1cc(C(=O)NC(=S)Nc2ccccc2N2CCCC2)cc(OC)c1OC	?	21µM*	4µM*	10%	4.5µM*
COc1ccc(C(C[N+](=O)[O-])c2c(-c3ccccc3)cc3ccccn23)c(OC)c1 (configuration not stated)	2.9µM*	5.2µM*	?	-7%	?
CCN(CC)S(=O)(=O)c1ccc(-c2nnc(SCc3nnc(-c4ccc(C)cc4)o3)o2)cc1	-27%	-26%	-11%	6%	7%
